This is an account of results in article PMC7862700, “An all-to-all approach to the identification of sequence-specific readers for epigenetic DNA modifications on cytosine”.

One assay concerns the target T1, ETS2 (Homo sapiens, UniProt P15036 1-469).
T1 sequence: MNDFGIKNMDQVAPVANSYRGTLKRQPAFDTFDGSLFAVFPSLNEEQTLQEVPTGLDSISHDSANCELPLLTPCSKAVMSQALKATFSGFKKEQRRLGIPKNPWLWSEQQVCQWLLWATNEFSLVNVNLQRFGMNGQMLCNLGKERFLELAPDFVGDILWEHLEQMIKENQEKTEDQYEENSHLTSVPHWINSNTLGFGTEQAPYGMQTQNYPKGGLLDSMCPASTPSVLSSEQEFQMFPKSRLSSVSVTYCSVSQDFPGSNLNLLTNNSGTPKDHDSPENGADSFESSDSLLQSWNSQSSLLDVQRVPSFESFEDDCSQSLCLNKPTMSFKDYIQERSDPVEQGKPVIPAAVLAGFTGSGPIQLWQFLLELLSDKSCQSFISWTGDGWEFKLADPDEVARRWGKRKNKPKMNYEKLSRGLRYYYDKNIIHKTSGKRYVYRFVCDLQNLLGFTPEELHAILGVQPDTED
Kind of assay: DAPPL (digital affinity profiling via proximity ligation, sequencing); 10 mM Tris-HCl pH 7.5, 50 mM NaCl, 1 mM DTT, 4% glycerol, room temperature, 30 min; GST-TFs on glutathione beads, 16-mer random dsDNA library, 0.1% formaldehyde crosslink after washing; high values mean tight binding. The following applies: protein: recombinant; tags: N-terminal GST; dsDNA, one strand shown. The procedure, abridged:
(§1)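 Sequencing on an Illumina NextSeq500 followed washing, crosslinking with 0.1% formaldehyde, proximity ligation (BsaI/T4 ligase, 1 h, 37 °C) and PCR amplification of pools that had been incubated for 30 min at room temperature with 200 nmole of a random double-stranded 16-mer DNA library in Tris/NaCl/DTT/glycerol buffer. Each pool held DNA-barcoded human transcription factors, expressed in yeast as GST fusions and captured on glutathione beads, plus a tag-only sample. Binding signal is a hexamer's read frequency for a factor divided by its frequency in the tag-only sample.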
With TGCACT, the binding signal was 1.32 fold enrichment (6-mer frequency, TF over GST control).
On the same count and under the same terms, for TGATTC the value was 1.06 fold enrichment (6-mer frequency, TF over GST control); for TGCGCA, 1.18 fold enrichment (6-mer frequency, TF over GST control); for AAGTGC, 1.23 fold enrichment (6-mer frequency, TF over GST control).
ATTCAG: the binding signal is 1.14 fold enrichment (6-mer frequency, TF over GST control).
Still for that read-out and setting: with TGCCTG the figure was 1.28 fold enrichment (6-mer frequency, TF over GST control); with CACCAC, 1.15 fold enrichment (6-mer frequency, TF over GST control); with TCCACG, 1.09 fold enrichment (6-mer frequency, TF over GST control).
Consider CCTATT, for which the binding signal was 1.49 fold enrichment (6-mer frequency, TF over GST control).
Same read-out and setting: for ACCTGA the value was 1.03 fold enrichment (6-mer frequency, TF over GST control).
As to CTTACA, the binding signal was 1.14 fold enrichment (6-mer frequency, TF over GST control).
On the same count and under the same terms, with GAATCC the figure was 1.13 fold enrichment (6-mer frequency, TF over GST control); with ATCACT, 1.22 fold enrichment (6-mer frequency, TF over GST control); with TGGAAA, 1.1 fold enrichment (6-mer frequency, TF over GST control).
The same measure, in the same setting: with CTTACC the figure was 1.29 fold enrichment (6-mer frequency, TF over GST control); with CCCTGC, 1.12 fold enrichment (6-mer frequency, TF over GST control); with TGACAC, 1.24 fold enrichment (6-mer frequency, TF over GST control).
Consider AACCAT, for which the binding signal was 1.12 fold enrichment (6-mer frequency, TF over GST control).
The same measure, in the same setting: with CATGAT the figure was 1.07 fold enrichment (6-mer frequency, TF over GST control).
Regarding CTAAAA, the binding signal is 1.21 fold enrichment (6-mer frequency, TF over GST control).

The target of a further assay is T2, SPDEF (Homo sapiens, UniProt O95238 1-335).
T2 sequence: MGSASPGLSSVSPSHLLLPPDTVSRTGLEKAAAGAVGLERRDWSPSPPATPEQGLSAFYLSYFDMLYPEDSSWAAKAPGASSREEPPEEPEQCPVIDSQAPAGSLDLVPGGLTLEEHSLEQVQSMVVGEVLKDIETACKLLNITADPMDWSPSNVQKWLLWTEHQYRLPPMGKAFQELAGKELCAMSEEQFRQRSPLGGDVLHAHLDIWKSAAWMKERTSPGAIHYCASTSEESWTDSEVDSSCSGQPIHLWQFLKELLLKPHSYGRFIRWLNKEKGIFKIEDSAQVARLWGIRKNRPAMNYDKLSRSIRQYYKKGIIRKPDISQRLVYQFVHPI
The assay is described as above. The settings on record: protein: recombinant; tags: N-terminal GST; dsDNA, one strand shown. The procedure, abridged: as §1
Consider CGTCCC, for which the binding signal was 1.35 fold enrichment (6-mer frequency, TF over GST control).
The same measure, in the same setting: for CCCTAA the value was 1.19 fold enrichment (6-mer frequency, TF over GST control); for TTCTTG, 1.28 fold enrichment (6-mer frequency, TF over GST control); for AACAAG, 1.05 fold enrichment (6-mer frequency, TF over GST control).
Same read-out and setting: for TGCCTT the value was 1.32 fold enrichment (6-mer frequency, TF over GST control); for TGCATT, 1.41 fold enrichment (6-mer frequency, TF over GST control).
Same read-out and setting: with CCTTTG the figure was 1.22 fold enrichment (6-mer frequency, TF over GST control); with CTCACC, 1.12 fold enrichment (6-mer frequency, TF over GST control); with AATAGA, 1.05 fold enrichment (6-mer frequency, TF over GST control).
Turning to GAAACG, the binding signal is 1.23 fold enrichment (6-mer frequency, TF over GST control).
Consider TATAAC, for which the binding signal was 1.25 fold enrichment (6-mer frequency, TF over GST control).
On the same count and under the same terms, with CGTTCA the figure was 1.14 fold enrichment (6-mer frequency, TF over GST control); with TGCTGA, 1.11 fold enrichment (6-mer frequency, TF over GST control).
Still for that read-out and setting: for ACATGT the value was 1.19 fold enrichment (6-mer frequency, TF over GST control); for TCCGGG, 2.46 fold enrichment (6-mer frequency, TF over GST control); for GGCCTA, 1.29 fold enrichment (6-mer frequency, TF over GST control).
The same measure, in the same setting: for CGGCAT the value was 1.22 fold enrichment (6-mer frequency, TF over GST control); for ATACTA, 1.17 fold enrichment (6-mer frequency, TF over GST control).
Take TCCCCG: the binding signal was 1.14 fold enrichment (6-mer frequency, TF over GST control).
On the same count and under the same terms, for CGAATT the value was 1.28 fold enrichment (6-mer frequency, TF over GST control); for TGCACT, 1.4 fold enrichment (6-mer frequency, TF over GST control); for TGATTC, 1.04 fold enrichment (6-mer frequency, TF over GST control).
The same measure, in the same setting: with TGCGCA the figure was 1.02 fold enrichment (6-mer frequency, TF over GST control).
Same read-out and setting: for AAGTGC the value was 1.26 fold enrichment (6-mer frequency, TF over GST control); for ATTCAG, 1.05 fold enrichment (6-mer frequency, TF over GST control); for TGCCTG, 1.36 fold enrichment (6-mer frequency, TF over GST control).
As to CACCAC, the binding signal is 1.16 fold enrichment (6-mer frequency, TF over GST control).
Same read-out and setting: with TCCACG the figure was 1.1 fold enrichment (6-mer frequency, TF over GST control); with CCTATT, 1.51 fold enrichment (6-mer frequency, TF over GST control); with ACCTGA, 1.14 fold enrichment (6-mer frequency, TF over GST control).
Same read-out and setting: with CTTACA the figure was 1.34 fold enrichment (6-mer frequency, TF over GST control).
The same measure, in the same setting: with GAATCC the figure was 1.54 fold enrichment (6-mer frequency, TF over GST control); with ATCACT, 1.22 fold enrichment (6-mer frequency, TF over GST control).
Consider TGGAAA, for which the binding signal is 1.04 fold enrichment (6-mer frequency, TF over GST control).
The same measure, in the same setting: for CTTACC the value was 1.39 fold enrichment (6-mer frequency, TF over GST control); for CCCTGC, 1.11 fold enrichment (6-mer frequency, TF over GST control); for TGACAC, 1.11 fold enrichment (6-mer frequency, TF over GST control).
The same measure, in the same setting: with AACCAT the figure was 1.11 fold enrichment (6-mer frequency, TF over GST control); with CATGAT, 1.01 fold enrichment (6-mer frequency, TF over GST control); with CTAAAA, 1.19 fold enrichment (6-mer frequency, TF over GST control).

Another assay has as its target T3, ETV7 (Homo sapiens, UniProt Q9Y603 1-341).
T3 sequence: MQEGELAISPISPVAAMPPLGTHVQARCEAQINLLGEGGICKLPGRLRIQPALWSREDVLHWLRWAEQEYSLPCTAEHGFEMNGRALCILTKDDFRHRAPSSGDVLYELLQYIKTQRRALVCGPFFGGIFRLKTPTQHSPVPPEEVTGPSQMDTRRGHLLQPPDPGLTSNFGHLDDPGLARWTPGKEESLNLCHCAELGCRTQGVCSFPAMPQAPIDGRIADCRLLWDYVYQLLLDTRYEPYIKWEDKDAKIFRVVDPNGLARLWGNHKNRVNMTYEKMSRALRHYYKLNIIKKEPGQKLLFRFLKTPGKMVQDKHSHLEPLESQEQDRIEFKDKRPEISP
Described as above. The settings on record: protein: recombinant; tags: N-terminal GST; dsDNA, one strand shown. The procedure, abridged: as §1
CGTCCC: the binding signal was 1.22 fold enrichment (6-mer frequency, TF over GST control).
Regarding CCCTAA, the binding signal was 1.14 fold enrichment (6-mer frequency, TF over GST control).
Same read-out and setting: for TTCTTG the value was 1.48 fold enrichment (6-mer frequency, TF over GST control); for AACAAG, 1.14 fold enrichment (6-mer frequency, TF over GST control); for TGCCTT, 1.28 fold enrichment (6-mer frequency, TF over GST control).
On the same count and under the same terms, with TGCATT the figure was 1.22 fold enrichment (6-mer frequency, TF over GST control).
Still for that read-out and setting: with CCTTTG the figure was 1.33 fold enrichment (6-mer frequency, TF over GST control); with CTCACC, 1.06 fold enrichment (6-mer frequency, TF over GST control).
On to AATAGA, for which the binding signal is 1.17 fold enrichment (6-mer frequency, TF over GST control).
Regarding GAAACG, the binding signal is 1.4 fold enrichment (6-mer frequency, TF over GST control).
On the same count and under the same terms, with TATAAC the figure was 1.26 fold enrichment (6-mer frequency, TF over GST control).
Turning to CGTTCA, the binding signal was 1.07 fold enrichment (6-mer frequency, TF over GST control).
The same measure, in the same setting: for TGCTGA the value was 1.07 fold enrichment (6-mer frequency, TF over GST control); for ACATGT, 1.16 fold enrichment (6-mer frequency, TF over GST control); for TCCGGG, 1.44 fold enrichment (6-mer frequency, TF over GST control).
On the same count and under the same terms, for GGCCTA the value was 1.26 fold enrichment (6-mer frequency, TF over GST control); for CGGCAT, 1.07 fold enrichment (6-mer frequency, TF over GST control); for ATACTA, 1.14 fold enrichment (6-mer frequency, TF over GST control).
For the sequence TCCCCG, the binding signal is 1.15 fold enrichment (6-mer frequency, TF over GST control).
In the case of CGAATT, the binding signal is 1.31 fold enrichment (6-mer frequency, TF over GST control).
The same measure, in the same setting: for TGCACT the value was 1.42 fold enrichment (6-mer frequency, TF over GST control); for TGATTC, 1.13 fold enrichment (6-mer frequency, TF over GST control).
On the same count and under the same terms, with TGCGCA the figure was 1.03 fold enrichment (6-mer frequency, TF over GST control); with AAGTGC, 1.32 fold enrichment (6-mer frequency, TF over GST control).
On the same count and under the same terms, with ATTCAG the figure was 1.02 fold enrichment (6-mer frequency, TF over GST control); with TGCCTG, 1.17 fold enrichment (6-mer frequency, TF over GST control); with CACCAC, 1.04 fold enrichment (6-mer frequency, TF over GST control).
With TCCACG, the binding signal was 1.06 fold enrichment (6-mer frequency, TF over GST control).
Same read-out and setting: for CCTATT the value was 1.52 fold enrichment (6-mer frequency, TF over GST control); for ACCTGA, 1.03 fold enrichment (6-mer frequency, TF over GST control); for CTTACA, 1.23 fold enrichment (6-mer frequency, TF over GST control).
The same measure, in the same setting: with GAATCC the figure was 1.18 fold enrichment (6-mer frequency, TF over GST control); with ATCACT, 1.26 fold enrichment (6-mer frequency, TF over GST control); with TGGAAA, 1.19 fold enrichment (6-mer frequency, TF over GST control).
On the same count and under the same terms, for CTTACC the value was 1.29 fold enrichment (6-mer frequency, TF over GST control); for CCCTGC, 1.22 fold enrichment (6-mer frequency, TF over GST control); for TGACAC, 1.28 fold enrichment (6-mer frequency, TF over GST control).
Regarding AACCAT, the binding signal is 1.15 fold enrichment (6-mer frequency, TF over GST control).
The same measure, in the same setting: for CATGAT the value was 1.02 fold enrichment (6-mer frequency, TF over GST control); for CTAAAA, 1.1 fold enrichment (6-mer frequency, TF over GST control).
